Experimental data published in the supplement of paper PMC10338343.
± gives the standard deviation.

Tested on: MILI (PIWIL2) piRISC loaded with L1MC piRNA (26 nt)
Assay: pre-steady-state target cleavage rate (min^-1); guide: L1MC piRNA 5'p-UAACUAAAUACUAUGCAAGCUGUAGG; MIWI and MILI are mouse PIWI proteins and EfPiwi is from a freshwater sponge; tags in brackets are library labels; higher = faster piRNA-guided slicing of the target
Conditions: auxiliary factor: none (no GTSF1)
Procedure, shortened: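 Cleave-'n-Seq used a transcribed, DNA-blocked target RNA library at 0.1 nM and active affinity-purified piRISC with one synthetic guide at 1 nM, with or without 500 nM GTSF1 partner protein, in HEPES–potassium acetate buffer at 33 °C for 0–8 or 0–960 min. Uncleaved targets were sequenced and normalised to depth and to weakly complementary targets, and three trials were pooled with k3 capped at 0.0001 min^-1. The pre-steady-state cleavage rate was estimated by a burst-and-steady-state fit.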

Sequence | pre-steady-state target cleavage rate
UCCUGGAUGUCGAACGUAAGUAUUUAGUUUA | < 0.0001
UCCUGGAUCAGCUUGCAUAGGUAUUUAGUUA | 0.00357 ± 0.0027
UCCUGGAUGUCGUUGCAUAGUUUAUAGUUA | 0.0036 ± 0.0028
UCCUGGAUGUCGUUGCAUACAAUUUAGUUA | 0.00319 ± 0.0024
UCCUGGAUGUCGAACCAUAGUAUUUUCAAA [g6:g15:cont:t1A] | < 0.0001
UCCUGGAUGUCGAACCUUAGUAUUUAGAUA | < 0.0001
